Hits are enriched below; roughly 1% of the tested compounds scored in any of these assays.
TcdB GH inh: TcdB glycohydrolase inhibitors, primary screen, biochemical, single point, plate reader. inhibition, % at 9.99 µM. TcdB glycohydrolase enzymatic assay. Toxin B (Clostridioides difficile), P18177. 350,000 compounds, 0.24% hits; in the data active = inhibition above about 10%
SSB-PriA inh: inhibitors of Klebsiella pneumoniae PriA binding to SSB C-terminal tail, primary screen, biochemical, AlphaScreen; PriA–SSB C-terminal tail interaction (Klebsiella pneumoniae); AlphaScreen SSBct-PriA binding, biotinylated peptide; inhibition, % at 33 µM; 430,000 compounds, 0.6% hits; AID 1272365, 2023; in the data active = inhibition mostly above about 37%, no sharp cut-off; inactive = mostly below about 20%
FadD28 binding: inhibitors of FadD28 bisubstrate probe binding, primary screen, biochemical, fluorescence polarization, single point. Mycobacterium tuberculosis FadD28 fatty-acid-AMP ligase. inhibition, % at 12.5 µM. 360,000 compounds, 0.22% hits; in the data active = inhibition above about 8.5%, passing the limit was not always enough; inconclusive = no clear call, values can overlap the other calls
PrP UTR inh: inhibition of PrP 5' UTR reporter expression. AID 488862, 2010. inhibition, % (test concentration not listed). cell-based PrP 5' UTR mRNA reporter, plate reader. 340,000 compounds, 0.35% hits; in the data active = inhibition above about 52%
Mtb hypoxia inh: PubChem AID 1159583; M. tuberculosis hypoxia-regulated fluorescent reporter, fluorescence; fluorescence inhibition, % (test concentration not listed); 300,000 compounds, 0.1% hits; in the data active = fluorescence inhibition mostly above about 23%, no sharp cut-off; inactive = mostly below about 17%
Mtb BioA inh: M. tuberculosis BioA enzyme inhibitors, primary screen, biochemical, plate reader, single point, HTS | 7,8-diaminopelargonic acid synthase BioA (Mycobacterium tuberculosis) | purified M. tuberculosis BioA enzyme | inhibition, % at 9.99 µM | 360,000 compounds, 0.096% hits | AID 602481, 2012; in the data active = inhibition above about 40%; inconclusive = no clear call, values can overlap the other calls
Each line names hits and unclear results; the compound was inactive in the other large screens.

Cc1nnsc1C(=O)N1CCC(CNS(=O)(=O)c2ccc3c(c2)CCO3)CC1	none (no result: TcdB GH inh, FadD28 binding, PrP UTR inh, Mtb hypoxia inh, Mtb BioA inh)
COc1ccc(S(=O)(=O)Nc2cc3c(C(C)=O)c(C)oc3c3ccccc23)cc1	none (no result: TcdB GH inh)
CC1=NN(c2nc(-c3ccccc3)cs2)C(=O)C1	FadD28 binding 16 (no result: TcdB GH inh, Mtb hypoxia inh)
O=C(Nc1ccccc1F)c1cc(C2CCN(C(=O)c3c[nH]c(=O)c(Cl)c3)CC2)[nH]n1	SSB-PriA inh 98 (no result: TcdB GH inh, FadD28 binding, PrP UTR inh, Mtb hypoxia inh, Mtb BioA inh)
CCCCCC(O)CCCC(=O)O (stereo unspecified)	none (no result: Mtb hypoxia inh)
CC(C)(C)NC(=S)Nc1ccc(Nc2ccccc2)cc1	SSB-PriA inh 52 (no result: TcdB GH inh)
O=C(Nc1nc(-c2ccccn2)cs1)c1ccc(I)cc1	none (no result: TcdB GH inh, FadD28 binding, PrP UTR inh, Mtb hypoxia inh, Mtb BioA inh)
COc1ccc(C(=O)C(C)OC(=O)CNC(=O)c2ccco2)cc1 (stereo unspecified)	Mtb hypoxia inh 31
Cc1c(C)c([N+](=O)[O-])c(C)c(C)c1N	none (no result: Mtb hypoxia inh, Mtb BioA inh)
CCOC(=O)c1ccc[n+](CC(=O)c2ccc(NC(=O)c3ccccc3)cc2)c1	TcdB GH inh 12.4
CN1CCN(C(=O)c2cc3c(c(-c4cccc(-c5cccc(C(=O)N(C)C)c5)c4)n2)[C@H](CCO)N([S@@](=O)C(C)(C)C)C3)CC1	none (no result: SSB-PriA inh, FadD28 binding, PrP UTR inh, Mtb hypoxia inh)
COc1ccc(-c2nn(-c3ccccc3)cc2/C=N/NC(N)=S)cc1OC	none (no result: TcdB GH inh, SSB-PriA inh, Mtb hypoxia inh, Mtb BioA inh)
CCC(Sc1ccc2nnc(-c3ccc(F)cc3)n2n1)C(=O)O (stereo unspecified)	none (no result: TcdB GH inh)
O=C(Cc1cccnc1)N1CC(=O)N2[C@H](CO)[C@@H](c3ccc(C#CC4CCCCC4)cc3)[C@@H]2C1	none (no result: SSB-PriA inh, FadD28 binding, PrP UTR inh, Mtb hypoxia inh, Mtb BioA inh)
Cc1ccc(C(=O)NN2C(=O)/C(=C/c3cccn3C)SC2=S)cc1	FadD28 binding 13
CC1(C)CC(=O)C2=C(C1)NC(Nc1nc3ccccc3o1)=NC2c1ccccn1 (stereo unspecified)	none
CCN(CC)C(=O)CSc1nnc2nnc3cc(OC)ccc3n12	Mtb hypoxia inh 66.4 (no result: PrP UTR inh)
O=C(NN1C(=O)/C(=C/c2ccc(O)c(O)c2)SC1=S)c1ccccc1	FadD28 binding 43 (no result: Mtb hypoxia inh)
C[C@@H]1CCCCO[C@@H](CN(C)CC2CC2)[C@@H](C)CN([C@@H](C)CO)C(=O)c2cc(NS(=O)(=O)c3cccs3)ccc2O1	none (no result: TcdB GH inh, SSB-PriA inh, FadD28 binding, PrP UTR inh, Mtb hypoxia inh)
CC(=NNC(=O)c1ccccc1F)c1ccccn1	SSB-PriA inh 51 (no result: TcdB GH inh, FadD28 binding, PrP UTR inh, Mtb BioA inh)
Cc1ccc2c(c1)sc(=NC(=O)C1CC1)n2C	none
CC(=O)N(C(C)=O)c1c(C#N)c(C)n(-c2ccccc2)c1C(=O)c1ccccc1	SSB-PriA inh 85 (no result: TcdB GH inh, Mtb hypoxia inh)
Cc1cc(N/N=C/c2ccc(O)cc2O)nc(N2CCOCC2)n1	TcdB GH inh 15 (no result: SSB-PriA inh, Mtb hypoxia inh)
CCOC(=O)CC(=O)CSc1ccc2nnc(-c3ccccn3)n2n1	none (no result: TcdB GH inh, FadD28 binding, PrP UTR inh, Mtb hypoxia inh, Mtb BioA inh)
Oc1ccccc1NCC(O)Cn1ccc2ccccc21 (stereo unspecified)	SSB-PriA inh 59 (no result: TcdB GH inh)
CC/C(=N\NC(=O)c1ccccc1O)c1c(O)n(C2CCCCC2)c(=O)[nH]c1=O	FadD28 binding 15 (no result: SSB-PriA inh, Mtb hypoxia inh)
CCOC(=O)C1Nc2ccc(C(=O)O)cc2C2C=CCC12 (stereo unspecified)	FadD28 binding 21 (no result: Mtb hypoxia inh)
Cc1cccc(N2C(N)=C(C#N)C(C#N)(C#N)C2c2ccccc2)c1 (stereo unspecified)	none (no result: TcdB GH inh, Mtb hypoxia inh)
Nc1ccc(N(CCO)CCO)cc1	none (no result: Mtb BioA inh)
O=C(Nc1ccc(C(=O)Nc2nc(-c3ccccn3)cs2)cc1)NC1CC1	SSB-PriA inh 93 (no result: TcdB GH inh, FadD28 binding, PrP UTR inh, Mtb hypoxia inh, Mtb BioA inh)
CCOc1ccc(S(=O)(=O)n2nnc3ccccc32)c(OCC)c1	none (no result: TcdB GH inh, FadD28 binding, PrP UTR inh, Mtb hypoxia inh, Mtb BioA inh)
C[C@H]1CN([C@@H](C)CO)C(=O)c2cc(NS(=O)(=O)c3ccc(Cl)cc3)ccc2O[C@@H]1CN(C)C(=O)Nc1ccc(F)cc1	none (no result: SSB-PriA inh, FadD28 binding, PrP UTR inh, Mtb hypoxia inh)
C(=NNc1nc2ccccc2[nH]1)c1ccncc1	none (no result: TcdB GH inh, FadD28 binding, PrP UTR inh, Mtb BioA inh)
COc1cc(/C=N\NC(=O)COc2cc(C)ccc2C(C)C)cc(Br)c1O	none (no result: TcdB GH inh, FadD28 binding, PrP UTR inh, Mtb hypoxia inh, Mtb BioA inh)
O=C(c1cc(-c2ccco2)[nH]n1)N1CCN(C(=O)c2cnn3ccccc23)CC1	none (no result: TcdB GH inh, FadD28 binding, PrP UTR inh, Mtb hypoxia inh, Mtb BioA inh)
Cc1ccc(C2C(=C(O)c3ccc4c(c3)CC(C)O4)C(=O)C(=O)N2CCCn2ccnc2)cc1 (stereo unspecified)	none (no result: TcdB GH inh, FadD28 binding, PrP UTR inh, Mtb hypoxia inh, Mtb BioA inh)
[O-][n+]1cccc2c(Br)cc(Br)c(O)c21	SSB-PriA inh 69
O=C(Cn1cnc2ccc(Cl)cc2c1=O)NC1CCS(=O)(=O)C1 (stereo unspecified)	none
Cc1nn2cc(-c3cccc(Cl)c3)cnc2c1Br	TcdB GH inh 10 (no result: Mtb BioA inh)
CNC[C@@H]1OCCCC[C@H](C)Oc2ccc(NC(=O)NC(C)C)cc2C(=O)N([C@H](C)CO)C[C@@H]1C	none (no result: SSB-PriA inh, FadD28 binding, PrP UTR inh, Mtb hypoxia inh)
CCOC(=O)C(NCc1ccccn1)(NC(=O)c1cccnc1)C(F)(F)F (stereo unspecified)	SSB-PriA inh 51 (no result: TcdB GH inh, Mtb hypoxia inh)
CCOC(=O)C(C)Sc1ccc2nnc(-c3ccccn3)n2n1 (stereo unspecified)	SSB-PriA inh 76 (no result: TcdB GH inh, FadD28 binding, PrP UTR inh, Mtb hypoxia inh, Mtb BioA inh)
CCN1C(=O)C(O)(CC(=O)c2cccc(-n3cccc3)c2)c2ccccc21 (stereo unspecified)	none
N=c1c2c(-c3ccccc3)c(-c3ccccc3)n(Cc3ccccc3)c2ncn1CCCn1ccnc1	SSB-PriA inh 46 (not shown: TcdB GH inh, Mtb hypoxia inh)
CCCCn1cnc2c(c(-c3ccccc3)c(-c3ccccc3)n2Cc2ccco2)c1=N	none (no result: PrP UTR inh)
COc1ccc(CN(C)C(=O)c2cccc(S(=O)(=O)N3CCCc4ccccc43)c2)c(OC)c1OC	Mtb hypoxia inh 27.7
CCOC(=O)Cc1csc(NC(=O)c2c(O)c3ccccc3n(CCC(C)C)c2=O)n1	none (no result: Mtb BioA inh)
CC(C)COc1cccc(C(=O)NNC(=O)C2COc3ccccc3O2)c1 (stereo unspecified)	none
C/C(=C\CCC1(C)C2CC3C(C2)C31C)C(=O)O (stereo unspecified)	none (no result: Mtb hypoxia inh)
Oc1[nH]c2ccccc2c1N=NC(=S)N1CCOCC1	SSB-PriA inh 59.2 (no result: TcdB GH inh, PrP UTR inh, Mtb hypoxia inh)
CC(NC(=O)CNC(=O)c1cccc(Cl)c1)c1ccccc1 (stereo unspecified)	SSB-PriA inh 66 (no result: Mtb BioA inh)
CCCC1Nc2ccc(C(=O)O)cc2C2C=CCC12 (stereo unspecified)	FadD28 binding 30 (no result: TcdB GH inh)
O=C1CC(c2ccccc2)=NN1c1nc(-c2ccccc2)cs1	none (no result: Mtb BioA inh)

Screens (PubChem BioAssay)
